Inconclusive results are not listed. Where a call stands in place of a potency, no number is given. A number with no mark means an inactive call. Activity calls are given as the source filed them. Unless noted, the call rests on the fitted dose curve.
How the values were obtained:
[1] = qHTS assay to identify small molecule agonists of the peroxisome proliferator-activated receptor delta (PPARd) signaling pathway - cell viability counter screen (AID 743211; active means well fitted curve in the direction sought with a large enough effect in the repeat runs; an effect the other way counts as inactive or inconclusive; further: nearly all actives have a fitted effect of over 55% in size)
Method in brief: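 Viability was measured as CellTiter-Glo luminescence (30 min, room temperature) in the same wells as the beta-lactamase readout. GeneBLAzer PPARd UAS-bla HEK293H cells received compound after 5 h plating and were incubated 17 h at 37 C.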

[2] = target: Peroxisome proliferator-activated receptor delta (Homo sapiens) (UniProt Q03181); experiment: qHTS assay to identify small molecule agonists of the peroxisome proliferator-activated receptor delta (PPARd) signaling pathway (AID 743212)
Chain of Peroxisome proliferator-activated receptor delta (Homo sapiens) (Q03181 whole entry, looked up): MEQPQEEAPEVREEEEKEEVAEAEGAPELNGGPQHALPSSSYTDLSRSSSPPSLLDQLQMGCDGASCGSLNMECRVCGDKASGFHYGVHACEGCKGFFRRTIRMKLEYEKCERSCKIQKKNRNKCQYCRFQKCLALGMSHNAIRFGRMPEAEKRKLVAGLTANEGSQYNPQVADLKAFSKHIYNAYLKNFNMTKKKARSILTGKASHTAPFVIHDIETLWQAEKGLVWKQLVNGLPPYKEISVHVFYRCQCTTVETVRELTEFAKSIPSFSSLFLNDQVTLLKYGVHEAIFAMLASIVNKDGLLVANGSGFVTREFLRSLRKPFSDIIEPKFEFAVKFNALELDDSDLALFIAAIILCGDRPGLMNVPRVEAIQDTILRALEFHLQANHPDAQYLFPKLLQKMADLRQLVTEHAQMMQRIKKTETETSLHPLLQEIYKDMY
Method in brief: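 Read-out: beta-lactamase FRET fluorescence after 2 h room-temperature incubation with LiveBLAzer B/G substrate. Cells were HEK293H carrying a UAS-bla reporter for PPARd, treated at 37 C with DMSO-dissolved compounds.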

[3] = qHTS assay to identify small molecule antagonists of the peroxisome proliferator-activated receptor delta (PPARd) signaling pathway - cell viability counter screen (AID 743213; active means well fitted curve in the direction sought with a large enough effect in the repeat runs; an effect the other way counts as inactive or inconclusive; further: nearly all actives have a fitted effect of over 50% in size)
Method in brief: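 Cytotoxicity counter screen: CellTiter-Glo luminescence read 30 min after addition, in the same wells as the reporter assay. There, PPARd UAS-bla HEK293H cells (3000/well) were treated 17 h at 37 C with compound and 300 nM L165041.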

[4] = target: Bile acid receptor (Homo sapiens) (UniProt Q96RI1); experiment: qHTS assay to identify small molecule antagonists of the farnesoid-X-receptor (FXR) signaling pathway (AID 743217; active means well fitted inhibition curve with a large enough effect in the signal ratio in the repeat runs, not every such curve was filed as active; the % refers to the signal ratio)
Chain of Bile acid receptor (Homo sapiens) (Q96RI1 whole entry, looked up): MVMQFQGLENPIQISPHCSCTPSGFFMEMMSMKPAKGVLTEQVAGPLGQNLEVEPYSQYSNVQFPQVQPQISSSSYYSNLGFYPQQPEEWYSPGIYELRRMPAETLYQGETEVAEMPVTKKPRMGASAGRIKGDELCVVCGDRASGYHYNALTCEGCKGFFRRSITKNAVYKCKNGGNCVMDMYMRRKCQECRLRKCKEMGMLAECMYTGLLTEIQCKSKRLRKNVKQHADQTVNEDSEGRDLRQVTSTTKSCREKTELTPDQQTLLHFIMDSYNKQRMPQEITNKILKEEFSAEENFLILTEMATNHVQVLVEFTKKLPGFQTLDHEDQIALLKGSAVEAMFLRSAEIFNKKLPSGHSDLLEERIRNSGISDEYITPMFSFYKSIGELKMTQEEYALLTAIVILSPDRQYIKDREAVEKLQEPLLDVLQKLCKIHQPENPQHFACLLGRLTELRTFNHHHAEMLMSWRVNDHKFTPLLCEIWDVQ
Method in brief: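 Test compounds are pin-transferred onto FXR-bla HEK 293T cells, then chenodeoxycholic acid is added at 50 uM final. After 16 h at 37 °C, LiveBLAzer B/G substrate is applied for 2 h at room temperature and fluorescence read.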

[5] = qHTS assay to identify small molecule agonists of the farnesoid-X-receptor (FXR) signaling pathway - cell viability counter screen (AID 743218; active means well fitted curve in the direction sought with a large enough effect in the repeat runs; an effect the other way counts as inactive or inconclusive; further: nearly all actives have a fitted effect of over 45% in size)
Method in brief: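 Quantitative HTS counter screen measuring ATP-based viability via CellTiter-Glo luminescence in HEK 293T cells carrying a UAS-driven beta-lactamase reporter, after 16 h compound exposure at 37 C.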

[6] = target: Bile acid receptor (Homo sapiens) (UniProt Q96RI1); experiment: qHTS assay to identify small molecule agonists of the farnesoid-X-receptor (FXR) signaling pathway (AID 743220; active means well fitted activation curve with a large enough effect in the signal ratio in the repeat runs, not every such curve was filed as active; the % refers to the signal ratio)
Method in brief: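 FXR-UAS-bla HEK 293T cells carrying a UAS-driven beta-lactamase reporter were plated for 5 h at 37C/5% CO2, then exposed to DMSO-dissolved Tox21 10K compounds for 16 h at 37C. A LiveBLAzer B/G FRET substrate was loaded for 2 h at room temperature before fluorescence reading.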

[7] = qHTS assay to identify small molecule antagonists of the farnesoid-X-receptor (FXR) signaling pathway - cell viability counter screen (AID 743221; active means well fitted cell-killing curve with a large enough effect in the repeat runs, not every such curve was filed as active; further: nearly all actives have a fitted effect of over 50% in size)
Method in brief: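 Cytotoxicity counter screen run in the FXR-bla reporter wells: HEK 293T cells exposed to compound with 50 uM (final) chenodeoxycholic acid for 16 h, 37 C, then viability measured by CellTiter-Glo luminescence after 30 min, room temperature.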

[8] = target: Vitamin D3 receptor (Homo sapiens) (UniProt P11473); experiment: qHTS assay to identify small molecule agonists of the vitamin D receptor (VDR) signaling pathway (AID 743222)
Chain of Vitamin D3 receptor (Homo sapiens) (P11473 whole entry, looked up): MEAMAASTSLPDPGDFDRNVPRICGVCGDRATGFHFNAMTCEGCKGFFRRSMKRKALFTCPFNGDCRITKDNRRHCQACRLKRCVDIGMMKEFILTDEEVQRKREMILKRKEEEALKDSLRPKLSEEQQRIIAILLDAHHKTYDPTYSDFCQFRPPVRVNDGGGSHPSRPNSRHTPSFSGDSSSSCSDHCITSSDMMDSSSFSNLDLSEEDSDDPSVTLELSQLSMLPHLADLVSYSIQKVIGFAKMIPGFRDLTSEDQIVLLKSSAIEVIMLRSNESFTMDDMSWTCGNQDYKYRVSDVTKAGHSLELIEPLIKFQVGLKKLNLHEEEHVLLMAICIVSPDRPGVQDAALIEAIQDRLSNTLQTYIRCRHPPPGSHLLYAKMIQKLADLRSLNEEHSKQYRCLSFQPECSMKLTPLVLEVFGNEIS
Method in brief: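 Tox21 cell reporter format: VDR-bla line, 16 h compound exposure in 5% CO2 at 37C, then fluorescence intensity after 2 h with LiveBLAzer B/G FRET substrate.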

[9] = target: Vitamin D3 receptor (Homo sapiens) (UniProt P11473); experiment: qHTS assay to identify small molecule antagonists of the vitamin D receptor (VDR) signaling pathway (AID 743223; active means well fitted inhibition curve with a large enough effect in the signal ratio in the repeat runs, not every such curve was filed as active; the % refers to the signal ratio)
Method in brief: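 Antagonist mode: compound added to VDR-bla cells alongside agonist 1alpha,25-dihydroxyvitamin D3 (3 nM final), incubation 16 h at 37C. Read-out is LiveBLAzer FRET fluorescence, 2 h at room temperature.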

[10] = qHTS assay to identify small molecule agonists of the vitamin D receptor (VDR) signaling pathway - cell viability counter screen (AID 743224; active means well fitted curve in the direction sought with a large enough effect in the repeat runs; an effect the other way counts as inactive or inconclusive; further: series mostly up to about 63 µM; nearly all actives have a fitted effect of over 50% in size)
Method in brief: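 CellTiter-Glo viability readout on VDR-bla cells, measured after 16 h of compound treatment at 37C in the same wells.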

[11] = qHTS assay to identify small molecule agonists of the NFkB signaling pathway - cell viability counter screen (AID 1159515); further: series mostly up to about 61 µM; nearly all actives have a fitted effect of over 55% in size
Method in brief: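 Tox21 library compounds were tested for cytotoxicity against NFkB-bla ME-180 cells during a 5 hr exposure at 37 C. CellTiter-Glo luminescence served as the viability read-out.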

[12] = qHTS assay to identify small molecule agonists of the endoplasmic reticulum stress response signaling pathway (AID 1159516; active means well fitted activation curve with a large enough effect in the signal ratio in the repeat runs, not every such curve was filed as active; the % refers to the signal ratio)
Method in brief: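 Fluorescence at 460 and 530 nm (405 nm excitation) reports beta-lactamase from an ER stress response element in HeLa cells treated 5 hr at 37 C.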

[13] = qHTS assay to identify small molecule agonists of the endoplasmic reticulum stress response signaling pathway - cell viability counter screen (AID 1159517); further: series mostly up to about 61 µM; nearly all actives have a fitted effect of over 50% in size
Method in brief: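 Steps: seed 1,500 ESRE-bla HeLa cells per well; incubate overnight at 37 C, 5% CO2; add compounds in DMSO for 5 hr; run FRET substrate 2 hr RT; add CellTiter-Glo, wait 30 min, read luminescence.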

[14] = target: Nuclear receptor ROR-gamma (Homo sapiens) (UniProt P51449); experiment: qHTS assay to identify small molecule antagonists of the retinoid-related orphan receptor gamma (ROR-gamma) signaling pathway (AID 1159521; active means well fitted curve in the direction sought with a large enough effect in the repeat runs; an effect the other way counts as inactive or inconclusive)
Method in brief: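 Antagonist read-out: drop in luminescence (ONE-Glo) from an RORE-LUC reporter in CHO cells with doxycycline-inducible ROR-gamma; 2 hr compound pretreatment, 1 uM doxycycline, 16 hr incubation at 37 C.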

[15] = qHTS assay to identify small molecule agonists of the AP-1 signaling pathway - cell viability counter screen (AID 1159525); further: nearly all actives have a fitted effect of over 55% in size
Method in brief: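 Same-well cytotoxicity counter screen of the Tox21 10K library in ME-180 cells. The readout is ATP-dependent luminescence after 5 h compound treatment. Data are normalised to DMSO and tetra n-octyl ammonium bromide controls.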

[16] = qHTS assay to identify small molecule agonists of the AP-1 signaling pathway (AID 1159526)
[17] = target: Retinoic acid receptor RXR-alpha (Homo sapiens) (UniProt P19793); experiment: qHTS assay to identify small molecule agonists of the RXR signaling pathway (AID 1159527); further: nearly all actives have a fitted effect of over 35% in size; further: potency means the concentration at half of the fitted maximal effect
Chain of Retinoic acid receptor RXR-alpha (Homo sapiens) (P19793 whole entry, looked up): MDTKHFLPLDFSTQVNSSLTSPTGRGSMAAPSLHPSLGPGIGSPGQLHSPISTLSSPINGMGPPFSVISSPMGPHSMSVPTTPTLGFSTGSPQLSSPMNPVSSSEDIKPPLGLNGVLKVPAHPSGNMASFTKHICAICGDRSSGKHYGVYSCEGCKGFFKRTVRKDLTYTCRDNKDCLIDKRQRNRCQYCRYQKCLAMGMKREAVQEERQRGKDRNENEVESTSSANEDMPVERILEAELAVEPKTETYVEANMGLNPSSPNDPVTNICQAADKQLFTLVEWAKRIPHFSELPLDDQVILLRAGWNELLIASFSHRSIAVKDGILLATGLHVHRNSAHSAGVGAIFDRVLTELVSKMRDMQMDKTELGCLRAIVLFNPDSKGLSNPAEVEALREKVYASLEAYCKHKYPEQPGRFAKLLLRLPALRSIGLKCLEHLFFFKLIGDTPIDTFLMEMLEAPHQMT
Method in brief: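 Agonist-mode beta-lactamase reporter assay: HEK 293T RXR-alpha-UAS-bla cells treated 16 hr at 37 C with compounds, 9-cis retinoic acid as positive control. LiveBLAzer FRET substrate, 405 nm excitation, 460/530 nm emission.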

[18] = qHTS assay to identify small molecule antagonists of the vitamin D receptor (VDR) signaling pathway - cell viability counter screen (AID 743225; active means well fitted curve in the direction sought with a large enough effect in the repeat runs; an effect the other way counts as inactive or inconclusive; further: nearly all actives have a fitted effect of over 50% in size)
Method in brief: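 Cytotoxicity counter screen read by CellTiter-Glo luminescence (30 min, room temperature) in the same wells as the VDR-bla antagonist readout. HEK 293T VDR-UAS-bla cells had 16 h at 37C with compound and 3 nM (final) 1-alpha,25-dihydroxyvitamin D3, then 2 h with FRET substrate.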

[19] = qHTS assay to identify small molecule antagonists of the retinoid-related orphan receptor gamma (ROR-gamma) signaling pathway - cell viability counter screen (AID 1159520; active means well fitted curve in the direction sought with a large enough effect in the repeat runs; an effect the other way counts as inactive or inconclusive; further: nearly all actives have a fitted effect of over 50% in size)
Method in brief: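 Tet-on ROR gamma CHO cells were given compounds for 2 hr, then doxycycline hyclate at 1 uM final, and incubated 16 hr at 37 C. Viability was measured as ATP content by CellTiter-Glo luminescence.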

[20] = target: Peroxisome proliferator-activated receptor delta (Homo sapiens) (UniProt Q03181); experiment: qHTS assay to identify small molecule antagonists of the peroxisome proliferator-activated receptor delta (PPARd) signaling pathway (AID 743215; active means well fitted inhibition curve with a large enough effect in the signal ratio in the repeat runs, not every such curve was filed as active; the % refers to the signal ratio;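 further: cells stimulated with agonist L165041 at 300 nM final during compound exposure; series mostly up to about 62 µM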)
Method in brief: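 Here, a reporter line (HEK293H, beta-lactamase under a UAS) measures PPARd signaling. Compounds are tested against agonist L165041 at 300 nM final concentration over 17 h at 37 C, with fluorescence read after substrate.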

O=C(Cc1ccccc1)c1ccccc1
Potency [1]: inactive
outcome [2]: inactive
Potency [3]: inactive
Potency [4]: inactive
Potency [5]: inactive
outcome [6]: inactive
Potency [7]: inactive
outcome [8]: inactive
Potency [9]: inactive
Potency [10]: inactive
Potency [11]: inactive
Potency [12]: inactive
Potency [13]: inactive
Potency [14]: inactive
Potency [15]: inactive
Potency [16]: inactive
Potency [17]: inactive

CC(C)OC(=O)Cc1ccccc1
Potency [1]: inactive
Potency [3]: inactive
Potency [5]: inactive
Potency [7]: inactive
outcome [8]: inactive
Potency [9]: inactive
Potency [10]: inactive
Potency [18]: inactive
Potency [11]: inactive
Potency [12]: inactive
Potency [13]: inactive
Potency [19]: inactive
Potency [15]: inactive
Potency [16]: inactive
Potency [17]: inactive

O=C(N/N=C/c1ccc([N+](=O)[O-])o1)c1cc([N+](=O)[O-])cc([N+](=O)[O-])c1O
Potency [1]: inactive
outcome [2]: inactive
Potency [3]: inactive
Potency [20]: inactive
Potency [5]: inactive
outcome [6]: inactive
Potency [7]: inactive
outcome [8]: inactive
Potency [9]: inactive
Potency [10]: inactive
Potency [18]: inactive
Potency [11]: inactive
Potency [12]: inactive
Potency [13]: inactive
Potency [19]: inactive
Potency [15]: inactive
Potency [16]: inactive

CC(=O)OC(c1ccccc1)C(Cl)(Cl)Cl (stereo unspecified)
Potency [1]: inactive
outcome [2]: inactive
Potency [3]: inactive
Potency [20]: inactive
Potency [5]: inactive
outcome [6]: inactive
Potency [7]: inactive
outcome [8]: inactive
Potency [10]: inactive
Potency [11]: inactive
Potency [12]: inactive
Potency [13]: inactive
Potency [14]: inactive
Potency [15]: inactive
Potency [16]: inactive
Potency [17]: inactive

Cc1cnc(C2=NC(C)(C(C)C)C(=O)N2)c(C(=O)O)c1 (stereo unspecified)
Potency [3]: inactive
Potency [20]: inactive
Potency [5]: inactive
Potency [7]: inactive
outcome [8]: inactive
Potency [9]: inactive
Potency [10]: inactive
Potency [18]: inactive
Potency [11]: inactive
Potency [12]: inactive
Potency [13]: inactive
Potency [19]: inactive
Potency [15]: inactive
Potency [16]: inactive

Cc1cccc(C)c1NC1=NCCCS1
Potency [1]: inactive
outcome [2]: inactive
Potency [3]: inactive
Potency [20]: inactive
Potency [5]: inactive
Potency [7]: inactive
outcome [8]: inactive
Potency [9]: inactive
Potency [10]: inactive
Potency [18]: inactive
Potency [11]: inactive
Potency [12]: inactive
Potency [13]: inactive
Potency [14]: inactive
Potency [15]: inactive
Potency [16]: inactive
Potency [17]: inactive

COc1ccc(C(=O)c2c(C)n(CCN3CCOCC3)c3ccccc23)cc1
Potency [1]: inactive
outcome [2]: inactive
Potency [3]: inactive
Potency [20]: inactive
outcome [6]: inactive
Potency [7]: inactive
Potency [10]: inactive
Potency [18]: inactive
Potency [11]: inactive
Potency [12]: inactive
Potency [13]: inactive
Potency [19]: inactive
Potency [15]: inactive
Potency [16]: inactive

C#CC(O)(C=CCl)CC (stereo unspecified)
Potency [1]: inactive
Potency [3]: inactive
Potency [20]: inactive
Potency [5]: inactive
outcome [6]: inactive
Potency [7]: inactive
outcome [8]: inactive
Potency [9]: inactive
Potency [10]: inactive
Potency [18]: inactive
Potency [11]: inactive
Potency [12]: inactive
Potency [13]: inactive
Potency [19]: inactive
Potency [15]: inactive
Potency [16]: inactive
Potency [17]: inactive

O=C(O)COc1cc(Cl)c(Cl)cc1Cl
Potency [1]: inactive
Potency [3]: inactive
Potency [20]: inactive
Potency [4]: inactive
Potency [5]: inactive
outcome [6]: inactive
Potency [7]: inactive
outcome [8]: inactive
Potency [9]: inactive
Potency [10]: inactive
Potency [18]: inactive
Potency [11]: inactive
Potency [12]: inactive
Potency [13]: inactive
Potency [19]: inactive
Potency [15]: inactive
Potency [16]: inactive
Potency [17]: 24.6 µM (active)

O=C(O)CCCOc1ccc(Cl)cc1Cl
Potency [1]: inactive
Potency [3]: inactive
Potency [7]: inactive
outcome [8]: inactive
Potency [10]: inactive
Potency [18]: inactive
Potency [11]: inactive
Potency [12]: inactive
Potency [13]: inactive
Potency [19]: inactive
Potency [15]: inactive
Potency [16]: inactive

O=C(O)C(F)(F)C(F)(F)C(F)(F)C(F)(F)C(F)(F)F
Potency [1]: inactive
Potency [3]: inactive
Potency [20]: inactive
Potency [5]: inactive
Potency [7]: inactive
outcome [8]: inactive
Potency [9]: inactive
Potency [10]: inactive
Potency [11]: inactive
Potency [12]: inactive
Potency [13]: inactive
Potency [19]: inactive
Potency [15]: inactive
Potency [16]: inactive
Potency [17]: inactive

C[N+](C)(C)CCOC(=O)C(O)(c1ccccc1)c1ccccc1
Potency [1]: inactive
outcome [2]: inactive
Potency [20]: inactive
Potency [7]: inactive
outcome [8]: inactive
Potency [9]: inactive
Potency [10]: inactive
Potency [11]: inactive
Potency [12]: inactive
Potency [13]: inactive
Potency [14]: inactive
Potency [15]: inactive
Potency [16]: inactive
Potency [17]: inactive

CC(C)(C#N)C(C)(C)C#N
Potency [1]: inactive
outcome [2]: inactive
Potency [20]: inactive
Potency [5]: inactive
outcome [6]: inactive
Potency [7]: inactive
Potency [10]: inactive
Potency [18]: inactive
Potency [11]: inactive
Potency [12]: inactive
Potency [13]: inactive
Potency [19]: inactive
Potency [16]: inactive
Potency [17]: inactive

CCCCC1C(=O)NC(=O)N(C2CCCCC2)C1=O (stereo unspecified)
Potency [1]: inactive
Potency [3]: inactive
Potency [4]: inactive
Potency [5]: inactive
outcome [6]: inactive
Potency [7]: inactive
outcome [8]: inactive
Potency [9]: inactive
Potency [10]: inactive
Potency [18]: inactive
Potency [11]: inactive
Potency [12]: inactive
Potency [13]: inactive
Potency [19]: inactive
Potency [16]: inactive
Potency [17]: inactive

O=[N+]([O-])O[C@H]1CO[C@H]2[C@@H]1OC[C@H]2O[N+](=O)[O-]
Potency [1]: inactive
Potency [3]: inactive
Potency [20]: inactive
Potency [5]: inactive
Potency [7]: inactive
outcome [8]: inactive
Potency [9]: inactive
Potency [10]: inactive
Potency [11]: inactive
Potency [12]: inactive
Potency [13]: inactive
Potency [14]: inactive
Potency [15]: inactive
Potency [16]: inactive
Potency [17]: inactive

— PubChem BioAssay (Tox21)
